Compound activity deposited in PubChem by several laboratories.
Calb FLC: C. albicans growth modulation with fluconazole; C. albicans CaCi-2 (fluconazole-resistant clinical isolate) + fluconazole, Alamar Blue growth, 48 h; growth inhibition, % (no concentration beside the values); actives 0.57% (n = 300,000); AID 1979;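 active = growth inhibition above about 58% in most replicates, limit read from the data, passing the limit was not always enough; inconclusive = exactly half the replicates above a set limit; inactive = most replicates below a set limit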;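 note: all wells also contain fluconazole at 8 µg/ml as a sub-toxic cotreatment; 0% = median of DMSO wells and 100% = median of geldanamycin control wells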
Efflux pump inh: inhibitors of Candida antifungal efflux pumps expressed in yeast; S. cerevisiae Candida pump triplex, Nile Red efflux; inhibition, % at 10 µM; AID 485275; actives 0.44% (n = 330,000);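 active = plate passing quality check with inhibition over a set limit, or well fluorescence over plate mean plus 4 SD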;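 note: Nile Red retained in pooled yeast measured as flow cytometry median fluorescence; 0% = buffer negative control and 100% = Enniatin B positive control; higher means more Nile Red kept so more efflux inhibition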
Cl transport mod: modulates chloride dependent transport by human KCC2; Q9H2X9; KCC2 cells, thallium flux FluoZin-2 fluorescence; B-score of Tl+ flux slope (higher = more flux/activation; lower = inhibition) at 10 µM; actives 2.2% (n = 190,000); AID 1456;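 active = thallium flux slope and its plate-corrected score both differing from the plate sample mean at a set confidence after two filtering rounds, in either direction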;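 note: slope of fluorescence scaled to starting intensity during 10 to 20 s after thallium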
PHOSPHO1 block: inhibitors of human PHOSPHO1 phosphatase. AID 1565. actives 1.1% (n = 290,000). recombinant PHOSPHO1, absorbance phosphatase assay. inhibition, % at 13.3 µM. Q8TCT1; in the data active = inhibition above about 60%
Target sequence (Q8TCT1 whole entry, looked up): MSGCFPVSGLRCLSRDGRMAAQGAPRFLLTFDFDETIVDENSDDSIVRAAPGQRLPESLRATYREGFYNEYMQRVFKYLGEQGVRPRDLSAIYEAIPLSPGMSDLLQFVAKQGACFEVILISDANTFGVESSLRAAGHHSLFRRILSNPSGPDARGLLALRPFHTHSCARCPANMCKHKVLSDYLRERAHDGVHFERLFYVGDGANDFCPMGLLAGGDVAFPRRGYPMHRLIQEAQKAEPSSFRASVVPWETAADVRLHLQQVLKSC
Cardio protect: myocardial damage modulation in H9c2 cells; actives 0.63% (n = 360,000); protection from H2O2 cell death, % at 20 µM; AID 588492; H9c2 cardiomyocytes, H2O2 injury protection, ATPLite, 2 h;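 active = compounds giving at least 50% protection of heart cells from peroxide-induced death in the single-dose screen, raw or plate-pattern-corrected value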;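 note: 0% = DMSO wells with peroxide and 100% = DMSO wells without peroxide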
Numbers without * were called inactive; ? = inconclusive; / = no result given. Only some compounds are listed: those with a hit (about 3.3% of all), similar ones and a draw of the others.

SMILES | Calb FLC | Efflux pump inh | Cl transport mod | PHOSPHO1 block | Cardio protect
CC(C)(C)NC(=O)COC(=O)c1c2c(nc3ccccc13)CCC2 | 1 | 0 | / | 40 | 50*
CC(=O)c1c(N2CCN(Cc3ccccc3)CC2)nc(=S)n(Cc2ccccc2)c1C | -10 | 0 | -3.4 | -8 | -10
Cc1cc(-c2cc(C(=O)O)c3ccccc3n2)c(C)s1 | 80* | 0 | -0.61 | 24 | -3
CC(=Nc1ccccc1)C1=C(O)CSC1=O | -10 | 0 | -0.13 | -60 | 4
COc1ccc(C2N(Cc3ccccc3)CCN2Cc2ccccc2)cc1[N+](=O)[O-] | 12 | 0 | -0.84 | 60* | 3
COc1ccccc1C(=O)N/C(=C\c1cn(S(=O)(=O)N(C)C)c2ccccc12)C(=O)N1CCCC1 | 13 | 0 | / | 44 | 13
CCN(CC)S(=O)(=O)c1cccc(-c2nnc(SCC(=O)c3ccc(Cl)s3)n2C)c1 | -6 | 0 | -0.82 | 64* | 6
Cc1ccc(-c2nnc3ccc(SCC(=O)N4CCCc5ccccc54)nn23)cc1 | 3 | 1 | -0.63 | -32 | 105*
CC(C)Nc1nc(NC(C)C)nc(N(C)n2cnnc2)n1 | -3 | 0 | 0.71 | 94* | -7
CCn1c(SCC(=O)Nc2ccc(NC(C)=O)cc2)nc2c1c(=O)n(C)c(=O)n2C | 10 | 0 | / | 28 | 1
COc1ccc2c(c1OC)c(=O)n1c3ccc(OC(C)C(=O)NCCN4CCOCC4)cc3c3ccnc2c31 (configuration not stated) | -2 | 0 | / | 29 | 53*
CCCc1cc(=O)[nH]c(SCC(=O)NC2CCCc3ccccc32)n1 (configuration not stated) | -7 | 0 | -0.28 | 20 | -5
CN1CCC(N(C)C(=O)COc2ccccc2Cl)CC1 | / | 0 | / | / | 8
CC(=O)N(Cc1cccnc1)c1cccc(-c2nc3ccccc3s2)c1 | 19 | 0 | / | 66* | -9
Cc1ccc(NC(=O)NNC(=O)c2cc3ccccc3cc2O)cc1C | 81* | 0 | / | 19 | 2
Cc1ccc(NC(=O)Cn2c(O)c(N=NC(N)=S)c3ccccc32)cc1 | -13 | 0 | / | 50 | 2
Cn1c(=O)c(C(=O)NCCc2ccccc2)c(O)c2ccccc21 | 89* | 0 | / | 19 | 12
Cc1ccc(NC(=O)CCN2C(=O)NC3(CCCC3)C2=O)c(C)c1 | / | 0 | / | / | 8
Cc1ccc(-n2ncc3c2ncn2c(C)nnc32)cc1C | / | 0 | 0.25 | 60* | -1
O=C(N/N=C/c1ccccn1)c1cc(-c2cccc3ccccc23)n[nH]1 | -10 | 0 | -1.1 | -6 | 56*
OCC(O)CN1CCCC1 (configuration not stated) | -13 | 0 | 0.49 | 28 | -2
Cn1c(=O)c2c(nc(CN3CCN(C(=O)c4ccco4)CC3)n2CCCc2ccccc2)n(C)c1=O | -2 | 0 | -0.055 | 7 | 52*
COc1ccc(-c2c[n+]3c(n2-c2ccccc2)CCCCC3)cc1 | 112* | 0 | -0.39 | -25 | -21
CC(=O)Oc1ccc2c(=O)c(-c3nc4ccccc4s3)coc2c1 | 89* | 0 | 0.55 | 16 | -25
CCC(=O)Nc1c2c(nn1-c1ccc(C)cc1C)CSC2 | 28 | 0 | -0.51 | 86* | 5
SMILES | Calb FLC | Efflux pump inh | Cl transport mod | PHOSPHO1 block | Cardio protect
CCN(Cc1ccccc1)C(c1cc2ccc(C)cc2[nH]c1=O)c1nnnn1CCOC (configuration not stated) | ? | 0 | -1.2 | 99* | 6
O=C(C[n+]1ccccc1)N/N=C/c1ccc(Cl)cc1 | / | 0 | / | / | 5
CCN1C(=O)[C@H]2[C@@H](c3ccc(C(F)(F)F)cc3)N[C@]3(CCCN(Cc4ccc(OC)cc4)C3=O)[C@H]2C1=O | / | / | / | / | -9
N#CSCC(=O)c1cccc2ccccc12 | / | 0 | 12* | -4 | -10
O=S(=O)(Nc1cc(Sc2cccc3cccnc23)c(O)c2ccccc12)c1ccc(F)cc1 | 2 | 0 | 48* | 7 | /
CCOc1cc(/C=N\NC(=O)c2ccc(NC(=O)C(C)(C)C)cc2)ccc1OC(=O)c1cccc(C)c1 | 10 | 0 | 0.45 | 9 | 66*
COc1ccc(-c2csc(NC(=O)c3ccc(S(=O)(=O)N4CCc5ccccc5C4)cc3)n2)cc1 | -13 | 0 | 0.046 | -10 | -11
Cc1ccc(NC(=O)C2CCCN(S(=O)(=O)c3ccc4[nH]c(=O)ccc4c3)C2)c(C)c1 (configuration not stated) | 8 | 1 | / | 44 | 3
NC(=O)c1c(NC(=O)c2ccncc2)sc2c1CCCC2 | 73* | 0 | 0.043 | -23 | -7
CCOC(=O)C1=C(O)c2ccccc2C(=O)/C1=C\c1ccc(CC)cc1 | 56 | 1 | / | 7 | -19
O=C(N/N=C/c1cccc(OCc2ccccc2)c1)c1cccs1 | 8 | 0 | 0.24 | 30 | -10
COC(=O)c1cc(OC)c(OC)cc1NC(=O)c1ccc(OC)c(OC)c1 | 5 | 0 | / | 0 | 52*
Cc1ccc(S(=O)(=O)Nc2ccc(S(=O)(=O)Nc3nccs3)cc2)c([N+](=O)[O-])c1 | -8 | 0 | / | 31 | 24
Cc1nc2c(C(=O)NCCC3=CCCCC3)c[nH]n2c(=O)c1Cl | 33 | 0 | -0.33 | 82* | 4
CC1=C(C(=O)N(C)C)CC(CC(=O)NCCc2ccccn2)C(=O)N1Cc1ccccc1 (configuration not stated) | / | / | / | / | 4
CCN(CC)S(=O)(=O)c1ccc(N2CCOCC2)c(NC(=O)c2cc(-c3ccccn3)nc3ccccc23)c1 | 46 | / | 0.43 | 32 | 52*
Cn1c2c(c(=O)n(C)c1=O)C(c1ccc(Br)cc1)Nc1ccccc1O2 (configuration not stated) | 17 | 0 | / | 29 | 51*
OC(c1ccccc1)C(Nc1ccccn1)c1ccccc1 (configuration not stated) | / | / | / | / | -1
CCN(CC)c1ccc(/C=N/Nc2nc3ccccc3[nH]2)c(O)c1 | 98* | 0 | -0.00048 | 14 | -15
O=C(N/N=C/C=C/c1ccccc1[N+](=O)[O-])c1cc(-c2cccnc2)nc2ccccc12 | 6 | 0 | -2.1 | -24 | 49
Nc1nonc1C(=O)NCCN=Cc1cc(Cc2ccccc2)cc(Br)c1O | -2 | 0 | / | 18 | 36
COc1ccc(Cl)cc1C(=O)N1CCN(Cc2ccc3c(c2)OCO3)CC1 | -14 | 0 | / | 19 | 0
O=c1c2ccccc2oc2nc(-c3ccco3)n(Cc3ccccc3)c(=O)c12 | ? | 0 | 0.11 | 11 | 63*
COCCCN1C(=O)C(CC(=O)NC2CCCCC2)CC(C(=O)N2CCOCC2)=C1C (configuration not stated) | / | / | / | / | 6
CCN(CC)c1ccc(C(=O)NC(=S)N2CCN(Cc3ccc4c(c3)OCO4)CC2)cc1 | -23 | 0 | 17* | -5 | -8
CCC1(C)Cc2c(sc3nc(SCC(=O)c4ccccc4)[nH]c(=O)c23)CO1 (configuration not stated) | 0 | 0 | 0.61 | 8 | 0
CCC1CCCCN1CCCn1c(=S)[nH]c2ccccc2c1=O (configuration not stated) | -4 | 0 | 9.2* | 9 | 6
